# This is one part of a sample in which hits are shown more often than they occur.
# RBX1-CUL1 inh: inhibitors of human ROC1-CUL1 ubiquitin ligase activity; E3 ubiquitin-protein ligase RBX1 (Homo sapiens) + Cullin-1 (Homo sapiens), P62877+Q13616; in vitro K48 di-Ub FRET, acceptor:donor ratio, 45 min; inhibition, % at 10 µM; hit rate 0.6% among 140,000; in the data active = inhibition above about 25%
# Target sequence (P62877 whole entry, looked up): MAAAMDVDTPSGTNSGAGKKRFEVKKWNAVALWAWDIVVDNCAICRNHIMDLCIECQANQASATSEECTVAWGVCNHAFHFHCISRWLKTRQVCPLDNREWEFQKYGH
# Target sequence (Q13616 whole entry, looked up): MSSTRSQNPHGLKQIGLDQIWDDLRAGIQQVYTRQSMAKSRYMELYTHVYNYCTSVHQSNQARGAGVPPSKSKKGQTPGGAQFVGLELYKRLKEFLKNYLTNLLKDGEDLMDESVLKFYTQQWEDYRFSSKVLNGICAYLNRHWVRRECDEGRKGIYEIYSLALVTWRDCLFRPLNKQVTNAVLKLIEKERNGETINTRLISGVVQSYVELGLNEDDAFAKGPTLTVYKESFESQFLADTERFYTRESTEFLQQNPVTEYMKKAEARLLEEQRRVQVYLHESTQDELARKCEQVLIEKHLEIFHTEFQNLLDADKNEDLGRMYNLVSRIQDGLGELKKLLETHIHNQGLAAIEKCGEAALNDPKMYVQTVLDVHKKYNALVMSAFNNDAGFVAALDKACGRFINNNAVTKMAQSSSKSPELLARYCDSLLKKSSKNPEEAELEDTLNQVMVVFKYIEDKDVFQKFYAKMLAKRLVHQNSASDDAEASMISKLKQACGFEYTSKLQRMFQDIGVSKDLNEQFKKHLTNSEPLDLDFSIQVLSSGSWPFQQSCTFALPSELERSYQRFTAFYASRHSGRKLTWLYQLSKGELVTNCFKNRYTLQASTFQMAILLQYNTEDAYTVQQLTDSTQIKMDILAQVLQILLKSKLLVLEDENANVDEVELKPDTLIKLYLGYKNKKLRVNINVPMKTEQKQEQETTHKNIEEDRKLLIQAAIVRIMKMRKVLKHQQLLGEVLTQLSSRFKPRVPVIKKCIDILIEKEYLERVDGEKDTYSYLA
# The depositor's hits bear a star.
SMILES,RBX1-CUL1 inh
COc1ccc(C(=O)OCC(=O)c2ccc(OC(=O)c3ccccc3)cc2)cc1,6
O=C(Nc1ccc(N2CCCC2)c(Cl)c1)c1cccc2ccccc12,2
CCCOC(=O)c1cccc(N=C2NC(=O)/C(=C\c3cc(C(C)C)c(OC)cc3C)S2)c1,7
CCCc1ccc(-c2nc(N)sc2C)cc1,-7
Cc1cc(Br)c(NC(=O)CN2CCC(C)CC2)cc1C,5
O=c1cc(C(F)(F)F)nc(N2CCN(Cc3ccccc3)CC2)[nH]1,5
O=C1C(=Nc2ccccc2)Sc2ccccc21,1
Clc1cccc(Cl)c1CN1CCC2(CC1)OCCO2,-3
Cc1[nH][nH]c(=O)c1C(c1c(C)[nH][nH]c1=O)c1cn(C)c2ccccc12,26*
Cc1ccc(C(=O)O)cc1-n1c(C)ccc1-c1ccccc1,7
CC(=O)Nc1ccc(Oc2cc(NC(=O)c3ccccc3)cc([N+](=O)[O-])c2)cc1,7
COc1ccc(CNc2ccc(C)c(C)c2)cc1C,-8
CCCCCCCC(=O)N=C1C(=O)N(c2ccccc2)N(C)C1C (stereo not given),11
COC(=O)[C@H]1CC2C(=O)C=C(c3ccccc3)C1N2C (stereo not given in full),39*
Cc1cc2c(n1Cc1ccccc1)C(=O)c1ccccc1-2,7
CCC(=O)C1CCCN(C(=O)c2cc(NC(=O)c3ccccc3)cc3ncn(C4CCCC4)c23)C1 (stereo not given),1
CC1N(C)c2cccc3cccc(c23)N1C,-22
CCc1ccc(CNCC2CCCO2)cc1 (stereo not given),1
Cc1ccc(NC(=O)/C=C/c2ccco2)cc1F,-6
CC1=C(C#N)C(=O)NC(=O)/C1=C/c1ccc(-c2ccc(Cl)c(C(=O)OC(C)C)c2)o1,86*
COc1ccc(C2c3c(n[nH]c3-c3ccc(Cl)cc3)OC(=N)C2C#N)cc1O (stereo not given),-5
CCN(CC1CCN(C2CCN(C)CC2)CC1)C(=O)c1ccc(C=O)cc1,2
CC(C)C(C)OC1CC(=O)CC2C(=O)c3c(O)ccc(O)c3C(=O)C12 (stereo not given),60*
Cc1ccccc1C(=O)N1CCN(Cc2ccco2)CC1,10
Nc1ccc2c(c1)C/C(=C/c1ccco1)C2=O,31*
SMILES,RBX1-CUL1 inh
CCOc1cc(CNc2ccc(O)cc2)cc(Cl)c1OCc1ccccc1,10
CCOc1cccc(C2C(C(=O)OC)=C(C)OC(=N)C2C#N)c1OCc1ccccc1 (stereo not given),-1
O=C(CCC1(Cc2ccc(Cl)cc2)CCC(=O)N1)NCc1cnn(-c2cccc(F)c2)c1 (stereo not given),10
COc1ccc(NC(=O)CN2C(=O)S/C(=C/c3cccn3-c3ccc(C)c(C)c3)C2=O)cc1,-2
COc1ccccc1CNC(=O)CSc1ccc(-c2sc(-c3ccccc3)nc2C)nn1,2
O=C1NN(c2ccc(Cl)cc2)C(=O)/C1=C/c1cc(Br)cc([N+](=O)[O-])c1O,85*
Nc1c(C(=O)N2CCc3ccccc3C2)sc2nc(-c3ccc4c(c3)OCO4)cc(C(F)(F)F)c12,5
Cc1nc2cccnc2n1C1CCN(C(=O)Nc2ccccc2C(F)(F)F)CC1,-3
CSc1ncnc2c1sc1nc(-c3cccs3)cc(C(F)(F)F)c12,-3
Cc1ccc(NC(=O)CN2C(=O)S/C(=C\c3ccc(-c4cc(C(=O)O)ccc4Cl)o3)C2=O)cc1C,8
CCCCc1ccc(C#CC(=O)Oc2ccc(C#N)cc2)cc1,6
CCc1ccc(/C=C2\C(=O)NN(c3ccc(C)cc3)C2=O)cc1,45*
Cn1c(NCCN)nc2c1c(=O)n(Cc1ccccc1)c(=O)n2C,-2
CCc1ccccc1NC(=O)c1ccc([N+](=O)[O-])o1,-12
CCOC(=O)c1ccc(-n2c(C)cc(/C=C3\SC(=Nc4ccc(Cl)cc4)NC3=O)c2C)cc1,1
COc1cc(/C=c2\sc3n(c2=O)C(c2ccccc2)C2=C(N=3)c3ccccc3CC2)cc(OC)c1O (stereo not given),5
O=C1C2C(c3ccccc3)OC3(C(=O)c4ccccc4C3=O)C2C(=O)N1c1ccc(F)cc1 (stereo not given),-4
CC1=NN(c2ccc(S(N)(=O)=O)cc2)C(=O)/C1=C\c1ccc(N(C)C)c(Br)c1,68*
CC1CC(c2ccc3ccccc3c2)CC1=O (stereo not given),-6
Cc1ccc(-c2nnc(N3CCCC3)c3ccccc23)cc1C,-9
Cc1ccc(Cl)cc1N1CCN(S(=O)(=O)c2ccc3[nH]c(=O)[nH]c3c2)CC1,0
O=C(Nc1ccc(-c2cccc(F)c2)cc1)C1CCCN(CC2CC2)C1 (stereo not given),1
COc1ccc(NC(=O)C(NC(=O)C2CCC(C)CC2)C(C)C)cc1 (stereo not given),-3
C=C(C)Cn1c(SC)nc2sc3c(c2c1=O)CCCCC3,4
Cc1ccc(C(=O)Nc2cccc(C(=O)O)c2)cc1S(=O)(=O)N1CCCC1,5
SMILES,RBX1-CUL1 inh
N/C(=N\c1nc(-c2ccccc2)cc(=O)[nH]1)Nc1cccc(Cl)c1,-7
Cc1ccc(C(=O)O)cc1-c1ccc(CC2=NC(=O)N(c3ccc(Cl)cc3)C2=O)o1,50*
COC(=O)c1ccccc1-n1c(C)cc(/C=C2\C(=O)NC(=S)N(c3ccc(OC)cc3)C2=O)c1C,6
CCOC(=O)C(N=Nc1ccc([N+](=O)[O-])cc1)SCCCC(=O)O (stereo not given),5
Nc1ccc(Br)c2cccnc12,62*
Cc1[nH][nH]c(=O)c1C(c1cccc(OCc2ccccc2Cl)c1)c1c(C)[nH][nH]c1=O,-9
CCc1ccc(-n2c(C)cc(/C=C3/SC(=O)N(CC(=O)OC)C3=O)c2C)cc1,-7
O=C(CC1NCCNC1=O)Nc1cccc(C(F)(F)F)c1 (stereo not given),2
Cc1cc(OCCOc2ccc(Cl)cc2/C=C2\C(=O)NN(c3ccccc3)C2=O)ccc1Cl,49*
CCc1cccc2c(/C=C3/C(=O)NC(=S)N(CC)C3=O)cn(CCOc3ccccc3Cl)c12,-2
N=C(CC(=O)/C=C/c1ccco1)C(F)(F)F,9
CCCCCCN1C(=O)NC(=O)/C(=C\c2ccc3c(c2)OCO3)C1=O,7
COc1ccc2[nH]c3c(c2c1)CCNC3c1ccccc1Cl (stereo not given),-1
N#C/C(=C\C=C(/Cl)c1ccccc1)C(N)=O,38*
O=C(NC(=S)Nc1cccnc1)c1cncc(Br)c1,2
CN(CC1(c2ccccc2)CC1(C)C)C(=O)CCC1(Cc2ccc(F)cc2)CCC(=O)N1 (stereo not given),4
COc1ccc(OC)c(C(=O)O)c1N,5
COCCNS(=O)(=O)c1ccc(N2CCCC2=O)cc1,-9
O=C1NC(=S)N(c2ccccc2)C(=O)/C1=C\c1ccc(-c2ccc(F)cc2)o1,2
COc1ccc(N2C(=O)/C(=C/c3cc(C)n(-c4ccc(Cl)c(C(=O)O)c4)c3C)C(=O)NC2=S)c(OC)c1,79*
CCCn1c(=O)c2c(nc3oc(C(C)(C)C)cn32)n(C)c1=O,2
O=S(=O)(O)SCCN1CCc2ccccc21,28*
COc1ccc(-c2cc(=O)n(-c3ccccc3)[nH]2)cc1OC,1
CCN=C1CC=CC=C(C(=O)/C=C/c2ccccc2OC)C1=O,87*
CCOc1cc(/C=C2\C(=O)NN(c3ccccc3)C2=O)cc(Br)c1OCCCOc1ccc(C)cc1,17

# Screening data from PubChem BioAssay.
